# Data reported in PubChem BioAssay (NCI).
# Compounds without any hit were thinned out: in the full panel of roughly 83,000, 20% have a hit.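 96-well plates, one dose, 48 hours. Percent growth reported; active if below 10.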 Calls of active or inactive are those of the source.
# Columns and labels:
# Assay in all cases: NCI-60 one-dose screen, 48 h (100 = growth as untreated, 0 = no growth, -100 = all killed)
# NCI-H23 lung = settings: 10 µM unless noted
# NCI-H226 lung = settings: 10 µM unless noted
# NCI-H322M lung = settings: 10 µM unless noted
# HOP-62 NSCLC = settings: 10 µM unless noted
# NCI-H460 lung = settings: 10 µM unless noted
# HOP-92 NSCLC = settings: 10 µM
# NCI-H522 lung = settings: 10 µM unless noted
# A549/ATCC NSCLC = settings: 10 µM unless noted
# 786-0 renal = settings: 10 µM unless noted
# COLO 205 colon = settings: 10 µM unless noted
SMILES,growth (NCI-H23 lung),growth (NCI-H226 lung),growth (NCI-H322M lung),growth (HOP-62 NSCLC),growth (NCI-H460 lung),growth (HOP-92 NSCLC),growth (NCI-H522 lung),growth (A549/ATCC NSCLC),growth (786-0 renal),growth (COLO 205 colon)
C=C1CC[C@@H]2[C@](C)(CO)[C@H](O)CC[C@@]2(C)[C@@H]1C/C(O)=C1\CCOC1=O,104% (inactive),108% (inactive),103% (inactive),102% (inactive),103% (inactive),101% (inactive),82.5% (inactive),96% (inactive),111% (inactive),130% (inactive)
COc1cc(/C=N/NC(=O)c2cn(C3CC3)c3c(OC)c(N4CC5CCCNC5C4)c(F)cc3c2=O)ccc1O (stereo not given),55.4% (inactive),87.3% (inactive),55.4% (inactive),96% (inactive),-66.6% (active),79.5% (inactive),46.8% (inactive),-21.4% (active),-62.2% (active),35.6% (inactive)
COc1ccc(C(=O)c2c(N)c(C#N)cn2-c2ccccc2OC)cc1,32.8% (inactive),60.5% (inactive),75.2% (inactive),56.3% (inactive),17.4% (inactive),52.5% (inactive),-1.29% (active),53.4% (inactive),43.7% (inactive),38.5% (inactive)
COc1cc(Nc2c(C#N)cnn3cc(-c4cnn(CC(C)(C)O)c4)cc23)ccc1Cl,41.4% (inactive),42.1% (inactive),41.9% (inactive),45.6% (inactive),59.7% (inactive),58.1% (inactive),15% (inactive),52.4% (inactive),34.7% (inactive),75.9% (inactive)
COc1cc(OC)c(/C=C/S(=O)(=O)Cc2ccc(OC)c(NCC(=O)NO)c2)c(OC)c1,15.4% (inactive),25.6% (inactive),45.6% (inactive),20.8% (inactive),10.8% (inactive),51.8% (inactive),3.67% (active),22.3% (inactive),28.1% (inactive),-67.6% (active)
N#Cc1cnc2ccc(-c3cnc4[nH]ncc4c3)cc2c1N1CCc2cc(F)c(Cl)cc21,7.08% (active),-0.212% (active),15.3% (inactive),3.97% (active),3.18% (active),-7.43% (active),1.37% (active),9.1% (active),11% (inactive),12% (inactive)
Cc1ccc(NC(=S)NNC(=S)Nc2ccc(C)cc2)cc1,95.2% (inactive),103% (inactive),96.7% (inactive),97.8% (inactive),112% (inactive),93.1% (inactive),93.4% (inactive),105% (inactive),89.6% (inactive),115% (inactive)
Cn1ccnc1C(=O)/C=C/C=C/c1ccc(C(=O)Nc2ccc(F)cc2)cc1,18.2% (inactive),54.7% (inactive),61.1% (inactive),44.7% (inactive),34.2% (inactive),82.9% (inactive),4.66% (active),56.7% (inactive),22.8% (inactive),32.8% (inactive)
O=C(NNc1nc2cc(F)c(F)cc2n2c(CN3CC4CNCC4C3)ccc12)c1ncccn1 (stereo not given),26% (inactive),10.6% (inactive),27.8% (inactive),0.597% (active),2.27% (active),20.2% (inactive),0.166% (active),15.2% (inactive),9.75% (active),9.36% (active)
COc1ccc(N2CCN(C3=C(Cl)C(=O)C(C)=C(C)C3=O)CC2)cc1,106% (inactive),99.2% (inactive),106% (inactive),91.5% (inactive),104% (inactive),102% (inactive),92.3% (inactive),108% (inactive),118% (inactive),125% (inactive)
O=C(NNc1nc2cc(F)ccc2n2c(CN3CC4CNCC4C3)ccc12)c1cnccn1 (stereo not given),35.4% (inactive),25% (inactive),31.8% (inactive),24.9% (inactive),4.93% (active),50.8% (inactive),16.9% (inactive),21.5% (inactive),16.3% (inactive),18.3% (inactive)
Cc1ccc(-n2cc(/C=N/NC(=O)c3ccncc3)c(-c3ccc(S(C)(=O)=O)cc3)n2)cc1,83% (inactive),101% (inactive),93.5% (inactive),88.7% (inactive),101% (inactive),97.5% (inactive),68.8% (inactive),103% (inactive),90% (inactive),104% (inactive)
C=C(C=O)[C@@H]1CC[C@]2(C)[C@H](C(=O)C=C3[C@H]4C[C@](C)(C(=O)OC)CC[C@]4(C)CC[C@]32C)[C@@]1(C)CCC#N,4.93% (active),-53.6% (active),109% (inactive),41.2% (inactive),32.4% (inactive),-35.2% (active),52.5% (inactive),104% (inactive),13.6% (inactive),86.4% (inactive)
O=C(O)c1ccc(-n2cc(CNc3cc(F)c(F)c(F)c3)c(-c3ccc(F)cc3)n2)cc1,90% (inactive),101% (inactive),98% (inactive),113% (inactive),97.1% (inactive),108% (inactive),90.1% (inactive),77.8% (inactive),109% (inactive),131% (inactive)
Cc1ccc(-n2cc(/C=N/NC(=O)c3nc(N)n[nH]3)c(-c3ccc(S(C)(=O)=O)cc3)n2)cc1,96.6% (inactive),102% (inactive),104% (inactive),98.6% (inactive),103% (inactive),94.2% (inactive),92.3% (inactive),104% (inactive),98.6% (inactive),105% (inactive)
COc1ccc2c(c1)c(CC(=O)[Se]CCC#N)c(C)n2C(=O)c1ccc(Cl)cc1,3.36% (active),-53.6% (active),-3.57% (active),-48.1% (active),1.16% (active),-67.8% (active),-8.61% (active),2.64% (active),-45.3% (active),88.4% (inactive)
CNC(=O)c1c(NC(=O)c2cccc(C(F)(F)F)c2F)sc2c1CCC(=O)C2,8.64% (active),16.2% (inactive),82.4% (inactive),22.4% (inactive),7.32% (active),-21.5% (active),4.78% (active),14.7% (inactive),18.1% (inactive),-6.56% (active)
N#Cc1cccc(CN2CCC3=C(C2)C(=O)N(Cc2ccc(Cl)cc2)C2=NCCN23)c1,30.8% (inactive),35% (inactive),50.8% (inactive),31.8% (inactive),15% (inactive),29% (inactive),23.1% (inactive),27.2% (inactive),44.7% (inactive),-41% (active)
NS(=O)(=O)c1ccc(Nc2nc(N/N=C/c3ccc(Cl)cc3)nc(Nc3ccccc3)n2)cc1,87.1% (inactive),81.4% (inactive),93.1% (inactive),83.1% (inactive),72.2% (inactive),91% (inactive),79.1% (inactive),62.6% (inactive),40.3% (inactive),73.8% (inactive)
COc1cc(OC)c(/C=C/S(=O)(=O)Cc2ccc(OC)c(NC(=O)CCC(=O)NO)c2)c(OC)c1,16.6% (inactive),27.2% (inactive),47.8% (inactive),25.3% (inactive),6.85% (active),63.5% (inactive),-6.54% (active),24.6% (inactive),28.5% (inactive),-53.6% (active)
COc1ccc2c(c1)c(CC(=O)[Se]CC(=O)O)c(C)n2C(=O)c1ccc(Cl)cc1,78.9% (inactive),100% (inactive),46.8% (inactive),29.3% (inactive),5.72% (active),93.7% (inactive),100% (inactive),21.6% (inactive),106% (inactive),129% (inactive)
Cn1ccnc1C(=O)/C=C/c1ccc(CNC(=O)c2ccc(F)cc2)cc1,5.81% (active),51.7% (inactive),29.7% (inactive),41.6% (inactive),-27.1% (active),62.3% (inactive),24.3% (inactive),27.6% (inactive),21.9% (inactive),42.8% (inactive)
O=C1CCCc2nc(Nc3ccc(S(=O)(=O)Nc4ccc([N+](=O)[O-])cc4)cc3)ncc21,102% (inactive),109% (inactive),106% (inactive),111% (inactive),103% (inactive),121% (inactive),87.7% (inactive),104% (inactive),99.9% (inactive),121% (inactive)
COc1cc(/C=C/C(=O)c2ccc(NC(=O)CSc3nnc(-c4ccc(-c5nc6ccc(Cl)cc6[nH]5)cc4)o3)cc2)cc(OC)c1OC,101% (inactive),104% (inactive),99.6% (inactive),89.8% (inactive),98.7% (inactive),115% (inactive),76.1% (inactive),99.5% (inactive),109% (inactive),106% (inactive)
